Targets with a hit are over-represented here; the source holds about 7,900 in all. About 0.6% of all pairs of compound and target were hits. A number with no mark means an inactive call.
Columns and labels:
Assay in all cases: log2 fold change, soluble protein after heating vs DMSO (PISA); higher = thermal stabilisation; K562 cells, 10 uM, 30 min; active = over 0.2 and 3.5 SD of the protein, either way, in both replicates (recomputed)
erlotinib = compound: C#Cc1cccc(Nc2ncnc3cc(OCCOC)c(OCCOC)cc23)c1 [erlotinib]
How it was run: (§1)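 Thermal stability values are relative to control samples and come from duplicates. They are expressed as log2 fold changes. For measurement, K562 cells (2×10^6 cells/mL) received 10 μM compound for 30 min, and aliquots were heated for 3 min over 48°C-58°C, pooled, and extracted at 4°C in PBS with 0.5% NP-40. Soluble protein, the supernatant after 21,000xg for 90 min, was quantified by TMTpro 16plex LC-MS/MS with equalised channel sums.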

[1] = compound: C/C(=N\NC(=O)C1=CC(=CC=C1)S(=O)(=O)N2CCOCC2)/C3=C(C=CC(=C3)Cl)O
How it was run: as §1

[2] = compound: C1=CC(=C(C=C1Cl)C2=NC3=NC=CN=C3C(=N2)NC4=CC=NC=C4)F
How it was run: as §1

[3] = compound: C1=CC(=CC=C1C2=NC3=C(N2)C=C(C=C3)C(=O)N)OC4=CC=C(C=C4)Cl
How it was run: as §1

[4] = compound: C1=CC2=C(C=CC(=C2)/C=C\3/C(=O)NC(=NCC4=CC=CS4)S3)N=C1
How it was run: as §1

[5] = compound: C1=CC2=NC=CN=C2C=C1/C=C/3\C(=O)NC(=O)S3
How it was run: as §1

[6] = compound: C1=CC=C(C=C1)C2=NC(=C(N2)C3=CC=NC=C3)C4=CC(=C(C=C4)Cl)O
How it was run: as §1

[7] = compound: C1=CC=C2C(=C1)C3=NNC4=CC=CC(=C43)C2=O
How it was run: as §1

[8] = compound: C1CCN(C1)C(=O)NC2=CC=CC(=C2)NC3=NC=C(C(=N3)NCCC4=CN=CN4)Br
How it was run: as §1

[9] = compound: C1CN(CCC1(CC2=CC=C(C=C2)Cl)N)C3=NC=NC4=C3C=CN4
How it was run: as §1

Sequence of UniProt P11182 (P11182 whole entry, looked up): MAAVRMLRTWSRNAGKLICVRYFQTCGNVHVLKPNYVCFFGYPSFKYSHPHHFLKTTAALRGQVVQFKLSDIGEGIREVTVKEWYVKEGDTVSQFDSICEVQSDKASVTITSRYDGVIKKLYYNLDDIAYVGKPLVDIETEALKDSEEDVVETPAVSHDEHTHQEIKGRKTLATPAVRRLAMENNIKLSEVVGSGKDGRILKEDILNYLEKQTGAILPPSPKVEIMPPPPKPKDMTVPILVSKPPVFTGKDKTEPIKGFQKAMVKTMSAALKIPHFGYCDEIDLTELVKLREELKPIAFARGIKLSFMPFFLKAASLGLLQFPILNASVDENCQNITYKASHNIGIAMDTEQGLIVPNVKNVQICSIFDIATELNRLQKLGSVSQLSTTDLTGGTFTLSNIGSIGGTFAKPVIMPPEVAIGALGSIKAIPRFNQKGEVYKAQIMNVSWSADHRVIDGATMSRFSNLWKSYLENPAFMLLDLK
Sequence of UniProt O00471 (O00471 whole entry, looked up): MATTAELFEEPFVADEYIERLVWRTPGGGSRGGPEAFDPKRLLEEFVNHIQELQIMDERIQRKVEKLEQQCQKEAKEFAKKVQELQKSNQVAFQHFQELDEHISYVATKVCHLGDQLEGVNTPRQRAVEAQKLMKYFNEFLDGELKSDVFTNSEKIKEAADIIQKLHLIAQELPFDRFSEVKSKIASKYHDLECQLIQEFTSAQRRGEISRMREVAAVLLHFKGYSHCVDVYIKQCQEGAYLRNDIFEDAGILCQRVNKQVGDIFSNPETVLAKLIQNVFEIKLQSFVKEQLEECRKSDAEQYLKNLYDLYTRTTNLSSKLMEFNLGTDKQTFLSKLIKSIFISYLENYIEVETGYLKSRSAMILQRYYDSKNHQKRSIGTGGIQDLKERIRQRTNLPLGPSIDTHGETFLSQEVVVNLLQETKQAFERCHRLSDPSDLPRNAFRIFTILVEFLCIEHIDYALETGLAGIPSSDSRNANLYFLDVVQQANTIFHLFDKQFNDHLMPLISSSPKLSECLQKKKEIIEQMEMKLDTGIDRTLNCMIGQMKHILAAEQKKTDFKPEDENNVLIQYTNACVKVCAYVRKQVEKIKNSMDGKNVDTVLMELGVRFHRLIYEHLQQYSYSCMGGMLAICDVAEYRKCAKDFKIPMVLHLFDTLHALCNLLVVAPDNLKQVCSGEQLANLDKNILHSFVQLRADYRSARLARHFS
Sequence of UniProt A1L3X0 (A1L3X0 whole entry, looked up): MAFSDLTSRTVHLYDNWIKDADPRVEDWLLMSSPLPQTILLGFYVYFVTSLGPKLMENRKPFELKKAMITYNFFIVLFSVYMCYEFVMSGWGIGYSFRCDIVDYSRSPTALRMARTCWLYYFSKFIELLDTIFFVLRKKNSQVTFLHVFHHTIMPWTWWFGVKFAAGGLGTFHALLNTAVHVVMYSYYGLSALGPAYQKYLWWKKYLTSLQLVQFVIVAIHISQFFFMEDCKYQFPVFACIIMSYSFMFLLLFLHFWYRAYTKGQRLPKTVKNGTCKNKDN
Sequence of UniProt P06730 (P06730 whole entry, looked up): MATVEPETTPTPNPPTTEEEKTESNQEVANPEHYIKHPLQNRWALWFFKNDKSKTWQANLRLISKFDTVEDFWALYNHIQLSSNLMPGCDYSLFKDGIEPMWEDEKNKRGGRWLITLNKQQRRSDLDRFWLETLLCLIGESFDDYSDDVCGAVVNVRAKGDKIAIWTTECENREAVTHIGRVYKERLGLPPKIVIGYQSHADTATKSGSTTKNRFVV
Sequence of UniProt Q9UER7 (Q9UER7 whole entry, looked up): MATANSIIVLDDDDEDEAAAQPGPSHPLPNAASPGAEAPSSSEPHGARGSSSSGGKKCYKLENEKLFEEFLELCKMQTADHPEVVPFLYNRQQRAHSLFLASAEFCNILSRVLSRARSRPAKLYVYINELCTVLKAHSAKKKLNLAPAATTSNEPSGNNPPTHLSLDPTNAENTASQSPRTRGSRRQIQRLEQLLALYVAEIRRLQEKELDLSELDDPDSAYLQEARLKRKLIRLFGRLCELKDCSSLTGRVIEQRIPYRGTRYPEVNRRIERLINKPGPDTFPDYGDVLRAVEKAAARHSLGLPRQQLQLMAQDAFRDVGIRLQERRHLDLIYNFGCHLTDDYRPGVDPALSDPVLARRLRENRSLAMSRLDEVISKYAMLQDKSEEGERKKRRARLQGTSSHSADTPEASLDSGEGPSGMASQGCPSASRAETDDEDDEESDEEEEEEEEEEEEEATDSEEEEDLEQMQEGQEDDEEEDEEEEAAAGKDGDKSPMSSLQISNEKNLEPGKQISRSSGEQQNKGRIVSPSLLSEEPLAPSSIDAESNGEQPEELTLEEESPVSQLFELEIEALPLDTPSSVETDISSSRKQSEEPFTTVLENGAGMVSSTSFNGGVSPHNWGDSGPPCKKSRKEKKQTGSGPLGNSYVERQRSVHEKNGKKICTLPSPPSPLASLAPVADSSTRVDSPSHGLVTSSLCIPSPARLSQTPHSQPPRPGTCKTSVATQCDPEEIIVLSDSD
Sequence of UniProt P18146 (P18146 whole entry, looked up): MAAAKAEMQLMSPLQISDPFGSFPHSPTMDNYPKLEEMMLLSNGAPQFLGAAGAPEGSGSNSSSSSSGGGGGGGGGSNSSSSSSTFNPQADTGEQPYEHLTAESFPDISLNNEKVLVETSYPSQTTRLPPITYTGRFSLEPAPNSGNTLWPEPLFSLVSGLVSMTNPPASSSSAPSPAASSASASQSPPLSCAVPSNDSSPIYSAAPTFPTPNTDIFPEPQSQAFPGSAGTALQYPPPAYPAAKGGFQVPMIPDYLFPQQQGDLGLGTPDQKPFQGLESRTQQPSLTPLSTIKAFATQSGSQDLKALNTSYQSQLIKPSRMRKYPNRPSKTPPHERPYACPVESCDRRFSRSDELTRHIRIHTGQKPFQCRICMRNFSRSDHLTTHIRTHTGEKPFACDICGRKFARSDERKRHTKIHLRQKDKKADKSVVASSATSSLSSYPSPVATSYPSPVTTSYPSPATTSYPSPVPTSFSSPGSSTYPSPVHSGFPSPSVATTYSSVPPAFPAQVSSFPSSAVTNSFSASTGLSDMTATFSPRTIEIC
Sequence of UniProt Q5QP82 (Q5QP82 whole entry, looked up): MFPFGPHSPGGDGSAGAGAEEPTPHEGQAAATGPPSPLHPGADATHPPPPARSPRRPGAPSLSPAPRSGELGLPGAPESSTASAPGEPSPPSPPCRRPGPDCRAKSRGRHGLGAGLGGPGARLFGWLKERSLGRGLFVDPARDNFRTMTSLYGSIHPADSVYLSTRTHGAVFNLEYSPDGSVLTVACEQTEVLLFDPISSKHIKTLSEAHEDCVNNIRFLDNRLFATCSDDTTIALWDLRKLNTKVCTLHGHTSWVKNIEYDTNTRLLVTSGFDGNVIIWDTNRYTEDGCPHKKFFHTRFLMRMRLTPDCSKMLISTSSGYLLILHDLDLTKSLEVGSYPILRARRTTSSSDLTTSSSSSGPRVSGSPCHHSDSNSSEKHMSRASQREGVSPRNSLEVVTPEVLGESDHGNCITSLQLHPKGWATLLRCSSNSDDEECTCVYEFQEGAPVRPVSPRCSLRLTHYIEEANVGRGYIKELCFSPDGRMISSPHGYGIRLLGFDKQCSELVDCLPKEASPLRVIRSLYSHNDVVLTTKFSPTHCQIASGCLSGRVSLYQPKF
Sequence of UniProt Q96GQ7 (Q96GQ7 whole entry, looked up): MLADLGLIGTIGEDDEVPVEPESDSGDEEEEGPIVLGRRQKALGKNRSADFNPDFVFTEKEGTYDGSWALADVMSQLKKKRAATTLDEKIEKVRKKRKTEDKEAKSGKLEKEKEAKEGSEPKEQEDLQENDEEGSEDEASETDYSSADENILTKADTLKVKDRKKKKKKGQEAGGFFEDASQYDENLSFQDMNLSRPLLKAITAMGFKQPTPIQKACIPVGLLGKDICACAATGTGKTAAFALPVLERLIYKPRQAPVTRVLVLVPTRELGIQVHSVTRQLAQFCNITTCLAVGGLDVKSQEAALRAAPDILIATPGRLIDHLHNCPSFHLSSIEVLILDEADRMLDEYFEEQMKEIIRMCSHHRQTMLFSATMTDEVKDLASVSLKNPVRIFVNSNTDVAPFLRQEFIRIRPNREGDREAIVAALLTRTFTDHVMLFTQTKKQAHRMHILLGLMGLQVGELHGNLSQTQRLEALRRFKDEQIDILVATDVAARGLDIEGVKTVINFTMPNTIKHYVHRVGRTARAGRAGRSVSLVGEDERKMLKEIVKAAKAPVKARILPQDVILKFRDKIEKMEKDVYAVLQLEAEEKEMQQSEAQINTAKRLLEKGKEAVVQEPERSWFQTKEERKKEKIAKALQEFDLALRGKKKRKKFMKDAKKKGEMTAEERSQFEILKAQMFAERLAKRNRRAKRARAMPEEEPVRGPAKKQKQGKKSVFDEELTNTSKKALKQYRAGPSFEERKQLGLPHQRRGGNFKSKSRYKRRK
Sequence of UniProt Q8N6R0 (Q8N6R0 whole entry, looked up): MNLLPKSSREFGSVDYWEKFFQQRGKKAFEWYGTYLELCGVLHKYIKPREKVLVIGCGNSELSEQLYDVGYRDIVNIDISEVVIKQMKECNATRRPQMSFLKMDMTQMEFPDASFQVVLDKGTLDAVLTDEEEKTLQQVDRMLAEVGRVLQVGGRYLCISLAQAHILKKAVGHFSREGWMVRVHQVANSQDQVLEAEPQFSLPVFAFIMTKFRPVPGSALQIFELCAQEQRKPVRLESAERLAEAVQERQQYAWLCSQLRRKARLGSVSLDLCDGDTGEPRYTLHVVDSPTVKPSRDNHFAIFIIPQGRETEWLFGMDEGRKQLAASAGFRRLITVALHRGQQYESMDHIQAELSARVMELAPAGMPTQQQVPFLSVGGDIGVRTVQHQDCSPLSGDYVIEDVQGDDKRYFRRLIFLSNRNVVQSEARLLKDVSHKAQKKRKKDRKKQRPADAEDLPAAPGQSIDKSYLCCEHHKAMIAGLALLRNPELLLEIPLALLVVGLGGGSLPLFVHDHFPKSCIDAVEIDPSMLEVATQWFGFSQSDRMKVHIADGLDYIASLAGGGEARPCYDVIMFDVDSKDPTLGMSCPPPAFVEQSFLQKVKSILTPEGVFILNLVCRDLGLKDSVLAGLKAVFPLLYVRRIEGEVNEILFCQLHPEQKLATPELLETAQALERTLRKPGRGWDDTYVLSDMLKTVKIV

Target	log2 fold change (erlotinib)	log2 fold change [1]	log2 fold change [2]	log2 fold change [3]	log2 fold change [4]	log2 fold change [5]	log2 fold change [6]	log2 fold change [7]	log2 fold change [8]	log2 fold change [9]
EXOC5 (UniProt O00471)	0.054	0.092	-0.002	-0.044	0.01	0	-0.006	0.015	0.004	-0.015
ELAC1 (UniProt Q9H777)	0.035	-0.068	0.04	-0.061	0.041	–	–	-0.021	–	–
EEF1AKNMT (UniProt Q8N6R0)	0.063	0.15	0.008	-0.022	0.114	0.013	0.091	0.058	0.023	-0.061
DSN1 (UniProt Q9H410)	0.07	0.042	-0.002	0.024	-0.019	-0.009	-0.018	0.006	0.004	-0.091
EIF4E isoform 2 (UniProt P06730)	0.084	-0.035	0.056	-0.073	0.01	0.168	0.074	0.152	0.181	0.146
FAM241A (UniProt Q8N8J7)	-0.012	-0.005	–	0.044	-0.076	0.043	-0.014	0.012	0.016	0.045
ELOVL5 isoform 2 (UniProt Q9NYP7)	0.03	0.117	-0.087	-0.005	0.084	0.122	0.068	-0.068	0.031	0.008
ESS2 (UniProt Q96DF8)	-0.057	-0.05	-0.013	0.046	-0.083	0.04	-0.055	-0.071	-0.008	0.096
DDX27 (UniProt Q96GQ7)	0.104	-0.116	-0.287	0.015	0.059	–	-0.039	0.025	-0.064	-0.259
EGR1 (UniProt P18146)	-0.105	0.001	0.071	0.176	0.208	0.088	-0.28	-0.474	0.118	-0.121
CYP24A1 (UniProt Q07973)	-0.042	-0.796 (active)	–	-0.072	0.015	-0.13	0.091	-0.057	0.179	0.046
DBT (UniProt P11182)	-0.041	-0.019	-0.021	0.049	-0.03	0.038	0.099	-0.01	-0.006	-0.065
CTSB (UniProt P07858)	0.021	-0.037	0.026	0.003	0.038	0.016	0.009	-0.017	0.007	0.04
FAM117B (UniProt Q6P1L5)	0.088	0.053	-0.134	0.079	0.098	–	0.151	0.099	0.165	0.09
DMXL1 (UniProt Q9Y485)	0.059	0.071	-0.006	0.006	0.068	-0.001	0.024	-0.02	0.019	0.034
ELOVL7 (UniProt A1L3X0)	-0.008	0.062	-0.065	0.009	0.182	–	–	-0.162	0.078	0.065
DDX46 (UniProt Q7L014)	0.053	0.23	0.134	0.081	0.034	0	-0.023	-0.022	-0.062	-0.141
FAAP100 (UniProt Q0VG06)	0.003	0.019	0.246	0.037	0.052	0.17	-0.024	0.023	-0.122	0.004
DNAJC1 (UniProt Q96KC8)	0.001	0.096	0.059	0.014	0.082	0.004	-0.021	-0.022	-0.001	0.027
DNAJB1 (UniProt P25685)	0.005	0.017	0.012	0.008	0.024	0.053	0.024	-0.025	-0.019	0.009
DHPS (UniProt P49366)	0	-0.01	0.088	-0.002	-0.034	0.033	0.024	-0.004	-0.007	0.021
CYFIP1 (UniProt Q7L576)	-0.016	0.066	0.07	0.018	0.002	0.026	0.003	-0.016	0.005	0.059
DNAAF2 (UniProt Q9NVR5)	0.046	0.021	0.108	-0.003	0.01	0.016	-0.018	-0.025	0.021	-0.025
EOGT (UniProt Q5NDL2)	-0.058	-0.018	-0.032	0.002	-0.026	-0.016	-0.032	0.032	0.004	0.04
DCAF10 (UniProt Q5QP82)	0.01	0.014	0.021	0.029	-0.038	0.064	-0.077	-0.013	0.029	0.006
EXOC4 (UniProt Q96A65)	0.131	0.159	0.044	-0.071	0.09	0.033	-0.036	-0.018	-0.02	-0.083
EFCAB14 (UniProt O75071)	0.051	-0.053	0.013	0.024	-0.049	0.033	0.159	-0.119	0.044	-0.032
DAXX (UniProt Q9UER7)	0.212	-0.662 (active)	–	0.037	0.072	0.012	0.055	0.009	-0.148	0.224

— the supplement of paper PMC10849652
